Where “and” joins values, the source holds several entries; their conditions need not be identical. Equal entries are not always repeated. In all, about 16,000 compounds went through this assay and about 4,000 (25%) were called active. Not shown: some 26% with an inconclusive outcome. Calls follow the shape of the dose curve; as a rule, active = well fitted curve in the direction sought with a large enough effect; inconclusive = small, poorly fitted or top-dose-only effect, or effect the other way; inactive = no such curve, though single readings can be large or run the other way. The list is a sample of the results. Some compounds were tested as several samples or in several runs, with calls that do not always agree.
These molecules were tested against Cytochrome P450 2C9 (Homo sapiens) (UniProt P11712) (assay: Cytochrome panel assay with activity outcomes). Details: recombinant CYP, pro-luciferin dealkylation, luminescence, p450-cyp2c9; series mostly up to 57.1 µM; activity, negative = inhibition: at the top concentration.
Chain of Cytochrome P450 2C9 (Homo sapiens) (P11712 whole entry, looked up): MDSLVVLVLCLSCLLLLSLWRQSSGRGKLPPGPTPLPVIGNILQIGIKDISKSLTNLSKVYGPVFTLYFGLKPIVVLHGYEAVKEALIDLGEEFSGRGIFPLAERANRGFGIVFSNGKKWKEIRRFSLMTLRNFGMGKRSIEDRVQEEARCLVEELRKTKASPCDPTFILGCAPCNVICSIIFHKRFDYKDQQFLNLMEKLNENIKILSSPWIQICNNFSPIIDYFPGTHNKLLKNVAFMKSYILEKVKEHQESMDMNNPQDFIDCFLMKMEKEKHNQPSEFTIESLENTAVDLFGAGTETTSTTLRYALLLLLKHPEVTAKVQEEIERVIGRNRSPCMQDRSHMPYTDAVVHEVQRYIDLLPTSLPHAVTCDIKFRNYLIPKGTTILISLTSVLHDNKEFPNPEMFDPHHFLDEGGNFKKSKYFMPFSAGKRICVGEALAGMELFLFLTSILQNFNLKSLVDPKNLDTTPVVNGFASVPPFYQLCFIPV
`Cn1c[n+](C)cc1C(O)c1ccccc1` (configuration not stated) was tested, and the “activity, negative = inhibition” value was -14.7% (inactive).
For `Fc1ccc(C(OCCN2CCN(C/C=C\c3ccccc3)CC2)c2ccc(F)cc2)cc1`, the AC50 was 7.94 µM (active).
`COCOc1ccc(Br)cc1C(=O)/C=C\c1ccc2c(c1)OCO2` was tested, and the AC50 was 2 µM (active).
With `Oc1ccc2c3c1O[C@H]1c4c(c5ccccc5n4Cc4ccccc4)C[C@]4(O)[C@H](C2)N(CC2CC2)CC[C@@]314` the “activity, negative = inhibition” value was -20.5% (inactive).
`CCN1CCC2(CC1)NC(CO)(CO)CO2` was tested, and the activity, negative = inhibition was “inactive”.
With `CC1=NN(c2ccccc2)C(=O)[C@@H]1N=Nc1ccc([As](=O)(O)O)c(O)c1` the AC50 was 3.16 µM (active).
For `S=C(Nc1ccc(Cl)cc1)NC1CC2CCCC(C1)N2C1CCCC1` (configuration not stated), the “activity, negative = inhibition” value was -23.7% (inactive).
For `CCC1(CCSC(=N)N)C(=O)NC(=O)NC1=O`, the “activity, negative = inhibition” value was 12.6% [at 11.4 µM] (inactive).
In the case of `C[C@H]1CC[C@@]2(NC1)O[C@@H]1C[C@@H]3[C@@H]4CC=C5C[C@@H](O)CC[C@]5(C)[C@@H]4CC[C@]3(C)[C@H]1[C@@H]2C`, the activity, negative = inhibition is reported as -1.5% [at 11.4 µM] (inactive).
For `Cc1nc(N)sc1CCN`, the “activity, negative = inhibition” value was -3.11% (inactive).
For `COc1cc2cc(c1Cl)N(C)C(=O)C[C@H](OC(=O)C(C)C)[C@]1(C)O[C@@H]1[C@@H](C)[C@H]1C[C@](O)(NC(=O)O1)[C@@H](OC)/C=C\C=C(\C)C2`, the activity, negative = inhibition was 8.76% [at 11.4 µM] (inactive).
`c1ccc2c(c1)-c1ccccc1C2N1CC2CCC(CC2)C1` was tested, and the “activity, negative = inhibition” value was -14.3% [at 11.4 µM] (inactive).
With `C[C@@H](Cc1ccc(OCC(=O)O)cc1)NC[C@H](O)c1cccc(Cl)c1` the AC50 was “inactive and 6.31 µM (active)”.
In the case of `CC1=C2[C@@H]3OC(=O)[C@@H](C)[C@@H]3CC[C@]2(C)C=CC1=O`, the “activity, negative = inhibition” value is reported as -19.6% [at 25.6 µM] (inactive).
`CC(=O)OC1=CC2=CC[C@H]3[C@H]4CCC(=O)[C@@]4(C)CC(=O)[C@]3(S)[C@]2(C)CC1` was tested, and the activity, negative = inhibition was 4.96% [at 11.4 µM] (inactive).
In the case of `CN1CCN(c2ncc3ncc(=O)n(C)c3n2)CC1`, the “activity, negative = inhibition” value is reported as -1.78% (inactive).
In the case of `Cc1ccc(N2C(=O)/C(=C/c3ccc(CN(CCC#N)S(C)(=O)=O)o3)C(=O)NC2=S)cc1C`, the AC50 is reported as 12.6 µM (active).
With `CC1=NN=C(c2ccc(N)cc2)c2cc3c(cc2C1)OCO3` the AC50 was “inactive and 1.26 µM (active)”.
With `C[C@@H](N)Cn1ccc2cc(F)c(Cl)cc21` the AC50 was 3.98 µM (active).
In the case of `c1ccc([C@H]2CNCc3ccccc32)cc1`, the “activity, negative = inhibition” value is reported as 21.5% (inactive).
With `C[C@]12CC[C@H]3c4ccc(O)cc4CC[C@@H]3[C@H]1CC[C@@H]2OC(=O)CCc1ccccc1` the activity, negative = inhibition was -8.07% [at 11.4 µM] (inactive).
With `Cc1ccc(NC(=[OH+])c2cc3ccccc3cc2O)c(C)c1.Cc1ccc(NC(=[OH+])c2cc3ccccc3cc2O)c(C)c1.[Ni]` the AC50 was 3.16 µM (active).
With `O=C1N[C@@]2(CN3CCC2CC3)C(=O)N1CN(Cc1ccccc1)c1ccccc1` the “activity, negative = inhibition” value was -7.38% [at 11.4 µM] (inactive).
In the case of `C[C@@]12CC[C@@H]3[C@H](CCC4=CC(=O)CC[C@]43C)[C@@H]1CC[C@@H]2C(=O)Cn1cnc2c(=S)nc[nH]c21`, the “activity, negative = inhibition” value is reported as -11.6% [at 11.4 µM] (inactive).
With `COC(=O)NC/C=C\c1nc(CC/C=C\C(=O)O[C@H]2C[C@H]3CC(=O)O[C@@H](/C=C\CC(C)C)C[C@@H]4CC[C@H](C)[C@H](C[C@@H](OC)C[C@H](C2)O3)O4)co1` the activity, negative = inhibition was -4% [at 11.4 µM] (inactive).
`Cn1c(O)c(C(c2ccccn2)c2c(O)n(C)c(=S)[nH]c2=O)c(=O)[nH]c1=S` was tested, and the “activity, negative = inhibition” value was -3.3% (inactive).
`CN1CC[C@@]2(CCCN(C(=O)c3ccncc3)C2)C1` was tested, and the “activity, negative = inhibition” value was 2.79% (inactive).
With `CN1CCC2(CC1)CCN(C(=O)Oc1ccccc1)CC2` the activity, negative = inhibition was “inactive”.
With `O=c1[nH]c(=O)n(CCC2=CCCCC2)c(O)c1C=Nc1cccc(F)c1` the “activity, negative = inhibition” value was -22% (inactive).
With `C[C@@H]1OC=C2[C@@H](O)[C@H]3O[C@H]3C(=O)[C@@]23[C@H]1[C@H]1C2=C([C@@H](O)[C@H]4O[C@@H]4C2=O)[C@@H]3O[C@@H]1C` the “activity, negative = inhibition” value was 19.8% [at 11.4 µM] (inactive).
`C[C@]12CC[C@H](O)C[C@@H]1CC[C@H]1[C@H]2CC[C@]2(C)[C@H](C(=O)CO)CC[C@@H]12` was tested, and the AC50 was 25.1 µM (active).
In the case of `CN(C)CS/C(N)=N/[C@H](O)C(Cl)(Cl)Cl`, the “activity, negative = inhibition” value is reported as -28.6% [at 11.4 µM] (inactive).
`CC[C@H](C)C(=O)O[C@@H]1[C@H](O)[C@@H]2[C@H](CN3C[C@@H](C)CC[C@@H]3[C@@]2(C)O)[C@@H]2C[C@@]34O[C@@]5(O)[C@@H](OC(=O)[C@](C)(O)CC)CC[C@@]3(C)[C@H]5[C@H](OC(C)=O)[C@@H](OC(C)=O)[C@H]4[C@]12O` was tested, and the activity, negative = inhibition was 23.1% [at 25.6 µM] (inactive).
With `Cn1ccnc1` the “activity, negative = inhibition” value was -9.78% (inactive).
With `COc1cc2c(cc1OC)[C@@H]1C(=O)c3ccc4c(c3O[C@@H]1CO2)C=CC(C)(C)O4` the “activity, negative = inhibition” value was -28% (inactive).
For `O=C(Nc1cccc(F)c1)N1CC2(CCNCC2)C1`, the “activity, negative = inhibition” value was 5.38% (inactive).
With `Cc1nc2ccccc2c(=O)n1-n1cnnc1` the “activity, negative = inhibition” value was -22.4% (inactive).
In the case of `N#CC(C#N)=Cc1ccc(O)c(O)c1`, the AC50 is reported as 7.94 µM (active).
In the case of `CN(C)CCC(=O)[C@@]1(O)CC[C@H]2[C@H]3CC=C4C[C@@H](O)CC[C@]4(C)[C@H]3CC[C@]21C`, the AC50 is reported as 2.51 µM (active).
In the case of `CN1CC[C@@]2(CCCN(C(=O)c3csnn3)C2)C1`, the activity, negative = inhibition is reported as “inactive”.
With `COc1cc2c(cc1OC)[C@]13CC[N@+]4(C)CC5=CCO[C@H]6CC(=O)N2[C@@H]1[C@@H]6[C@@H]5C[C@]34O` the activity, negative = inhibition was -6.22% [at 11.4 µM] (inactive).
For `N[C@@]1(C(=O)O)CC[C@H](C(=O)O)C1`, the activity, negative = inhibition was “inactive”.
In the case of `CC(C)Oc1cc(-n2c(=S)[nH]c3ccccc3c2=O)c(Cl)cc1Cl`, the AC50 is reported as 2.24 µM (active).
`O=C(O)C(O)(c1ccc(-c2ccccc2)cc1)c1ccc(-c2ccccc2)cc1` was tested, and the AC50 was 3.16 µM (active).
In the case of `O=C(O)/C=C(\CC(=O)O)C(=O)O`, the activity, negative = inhibition is reported as -16.9% [at 11.4 µM] (inactive).
For `CC(C)CN1CCC2(CC1)CCN(C(=O)Oc1ccccc1)CC2`, the “activity, negative = inhibition” value was -0.61% (inactive).
With `CC(C)Oc1cccnc1N(C)C1CCN(Cc2ccccc2)CC1` the “activity, negative = inhibition” value was -16.1% (inactive).
For `CCSCC[C@H](N)C(=O)O`, the activity, negative = inhibition was -1.99% [at 11.4 µM] (inactive).
With `C[C@@]12CC[C@H](O[C@@H]3O[C@H](CO)[C@@H](O)[C@H](O)[C@@H]3O)C[C@@H]1CC[C@H]1[C@H]2CC[C@@]2(C)[C@@H](C3=CCOC3=O)CC[C@]12O` the activity, negative = inhibition was 2% [at 11.4 µM] (inactive).
For `O=C(NCP(=O)(O)O)c1cccnc1`, the activity, negative = inhibition was 1.84% [at 11.4 µM] (inactive).
`CC12CN3CC(C)(CN(C1)C31CCSCC1)C2=O` was tested, and the “activity, negative = inhibition” value was -7.66% (inactive).
For `Cc1c(OCC(F)(F)F)ccnc1CS(=O)c1nc2ccccc2[nH]1` (configuration not stated), the activity, negative = inhibition was -13.7% [at 25.6 µM] (inactive).

Reference: PubChem BioAssay AID1851 (National Center for Advancing Translational Sciences (NCATS), 2009)
% is scaled to controls: 0 for no effect and ±100 for the full control effect.
